The inhibition is the change of the read-out against control, counted positive when it falls.

Several values for one entry are separate records, joined by “and”; a condition that tells them apart may be missing. Identical values can stand only once. Among all 640,000 compounds or so, about 9,300 (1.5%) were called active. Only a selection was taken, and actives are over-represented in it overall. A number with no mark means an inactive call. Cut-off read from the data, not from the text of the source: active = inhibition above about 32%; inactive = the rest.

The nature of the assay: TEAD-YAP interaction inhibition, primary screen, TEAD-YAP interaction inhibitor project, luminescence, HEK-TIYL cells (AID 1259422).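 Note: 0% = median of test compound wells and 100% = reference inhibitor wells.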 Particulars: TEAD-Gal4/YAP UAS-luciferase luminescence, at 9.12 µM, hits give high values.
As for `Cc1ccc(-c2ncn(-c3ccc(Nc4ncc(F)c(-c5cccc(N6CCOCC6)c5)n4)cc3)n2)cn1`, the inhibition is 28.1%.
For `Brc1ccc(N=c2oc3ccccc3cc2-c2nc3ccccc3[nH]2)cc1`, the inhibition was -86.1%.
The same measure for `N#C/C(=C/c1ccccc1F)C(=O)NCCc1c[nH]c2ccccc12`: 12.4%; for `COc1cccc(-c2cnnc(N(C)CCC3CCOCC3)n2)c1`: -25.5%; for `O=c1c2nccnc2[nH]c(=S)n1CCc1ccccc1`: 32.2% (active).
Turning to `Cc1cccc(Oc2ccc(NC(=O)c3cc(-c4ccccc4)nc4ccc(C)cc34)cc2)c1`, the inhibition is -0.69%.
Regarding `O=C(Nc1cccc(NC(=O)c2cccc(Cl)c2Cl)c1)c1ccco1`, the inhibition is -0.83%.
For the compound `O=C(Nc1ccc(F)c(F)c1)c1ccc(N2CC3CC(C2)c2cccc(=O)n2C3)c(NC(=O)c2cccc(C(F)(F)F)c2)c1` (configuration not stated), the inhibition was -14.9%.
For the compound `COc1cc(C=Nc2ccc(NC(C)=O)cc2)ccc1OC(=O)c1cccs1`, the inhibition is -6.6%.
`CN(C)CCNc1ccnc2c(-c3ccc(F)c(Cl)c3)cnn12`: the inhibition is -31.8%.
In the case of `CCOc1ccccc1NS(=O)(=O)c1ccc2c(c1)NC(=O)C(C)C(=O)N2` (configuration not stated), the inhibition is -5.49%.
Under `Cc1cc(C)cc(NC(=O)CCCn2c(=S)[nH]c3ccccc3c2=O)c1` stands 34.5% (active); under `CC(C)n1cnc2c(NC3CC3)nc(-c3ccc(N4CCOCC4)nc3)nc21`, 1.84%; under `CC(=O)c1ccc(OC(=O)c2ccccc2Cl)cc1`, 7.46%.
Regarding `O=c1c2cc(Cl)ccc2[nH]c(=S)n1Cc1cccnc1`, the inhibition is -1.08%.
As for `CCNc1nc(NCCc2ccc(OC)cc2)c2ncn(Cc3ccc(C(F)(F)F)cc3)c2n1`, the inhibition was 12.1%.
Consider `COC(=O)N/N=C\c1ccc(-c2cccc(Cl)c2)o1`, for which the inhibition is -22.7%.
For `O=c1cc(-c2ccccc2)sc2ccc(Cl)cc12`, the inhibition was -23.1%.
As to `COc1ccccc1-n1nnnc1SCC(=O)c1ccc(Br)s1`, the inhibition was 2.7%.
Take `O=C(Cc1ccccc1)Nc1c(C(=O)N2CCCCCC2)cnn1-c1ccccc1`: the inhibition was -25.7%.
On to `CSc1cccc(Nc2nc3ccccc3n3cnnc23)c1`, for which the inhibition was -29.4%.
For the compound `COc1ccc(/C=C2/C(=N)N3C(=NC2=O)SN=C3S(=O)(=O)C(C)C)cc1OC`, the inhibition was -1.31%.
As to `CCN(CC)CCNC(=O)c1c(CSc2ccccc2)n(C)c2cc(Br)c(OC)cc12`, the inhibition was 6.43%.
For the compound `CCc1cc2c(=O)c(-c3ccc4c(c3)OCCCO4)coc2cc1OC(=O)N1CCOCC1`, the inhibition was -8.61%.
For the compound `NC1=NC(=O)/C(=C\c2ccc3ncccc3c2)S1`, the inhibition is 52.6% (active).
Consider `O=C1C=C(Nc2ccc(O)cc2)c2ccccc2C1=O`, for which the inhibition is 93.2% (active).
As to `CCOc1ccc(-c2cc(C(=O)N/N=C/c3c[nH]c4ccccc34)[nH]n2)cc1`, the inhibition was 55.9% (active).
As to `COc1ccc(/C=N/NC(=O)COc2ccc(Cl)cc2Br)cc1OC`, the inhibition is 8.94%.
The same measure for `O=C(NCCc1ccccc1)C(=O)Nc1ccccc1F`: -44.1%; for `COc1ccc(OC(C)C(=O)Nc2ccc3ccccc3c2)cc1` (configuration not stated): 39.1% (active); for `Cc1cccc(Nc2nc(-c3ccc(I)cc3)cs2)c1`: -33.1%.
For `COc1ccccc1NC1=NC(c2ccc(Cl)cc2)N=C(N)N1` (configuration not stated), the inhibition is 40.4% (active).
As to `Cc1ccc2nc3c(nc2c1)C(=O)c1ccccc1-3`, the inhibition is 46.8% (active).
On to `COCCNC(=O)c1ccc2c(c1)N=C(C)c1cc(C)ccc1S2`, for which the inhibition was 67.6% (active).
Under `COc1ccc(NC(=O)C(C)Oc2cc(C)cc(C)c2)cc1` (configuration not stated) stands 15.9%; under `COc1ccc2nc3oc(C(=O)NC4CC4)cc3cc2c1`, -62.4%; under `c1cc(Nc2nc(Nc3ccc(N4CCOCC4)cc3)c3ncn(-c4ccsc4)c3n2)ccn1`, -4.11%.
For `COc1cc(Nc2nc(NCc3nc4ccccc4[nH]3)c3ncn(C(C)C)c3n2)cc(OC)c1OC`, the inhibition is 47.9% (active).
As to `COc1ccc(C(=O)Nc2nc3c(ccc4ccccc43)s2)c(OC)c1`, the inhibition is -16.5% and -1.48%.
As to `CCOC(=O)c1cc([N+](=O)[O-])sc1NC(=O)c1cc(Cl)sc1Cl`, the inhibition was 1.62%.
The same measure for `OC[C@@H]1CCCN1c1ccnc2c(-c3ccc4c(c3)OCO4)cnn12`: 55.2% (active); for `CCOC(=O)C1=C(c2ccc(OC)cc2)C(=O)c2ccccc2C1=O`: 96% (active); for `COC(=O)c1ccccc1NC1=C/C(=N/S(=O)(=O)c2ccccc2)c2ccccc2C1=O`: 5.16%.
In the case of `COc1cccc(/C=C(\C#N)c2nn(CCO)c(N)c2C#N)c1OCc1ccc(Cl)cc1Cl`, the inhibition is 2.5%.
Under `CCN(CC)S(=O)(=O)c1ccc(N2CCc3ccccc32)c([N+](=O)[O-])c1` stands -8.71%.
As for `COc1ccc(-n2nnnc2SCc2nc(N)nc(N3CCOCC3)n2)cc1`, the inhibition was -11.4%.
Consider `COC(=O)c1ccc(Nc2ncnc3nc[nH]c23)cc1`, for which the inhibition is 12.4%.
Consider `O=C(COc1ccc(CO)cc1)Nc1ccc(Cl)c(Cl)c1`, for which the inhibition is -15.9%.
On to `c1ccc(-n2cnc3c(NCc4nc5ccccc5[nH]4)nc(Nc4nccc5ccccc45)nc32)cc1`, for which the inhibition was 7.74%.
On to `CCOC(=O)c1ccc(NC(=O)COc2c(Br)cc(C=O)cc2OC)cc1`, for which the inhibition is -2.35%.
For `COc1ccc(NC(=O)CS(=O)CC(=O)Nc2ccccc2-c2ccccc2)cc1` (configuration not stated), the inhibition is -6.02%.
Turning to `Oc1ccc(/C=N/Nc2ccccc2Cl)c(O)c1O`, the inhibition was -1.62%.
As for `CCOc1ccc(Cc2c(Cl)nc(SC)nc2N(CC)CC)cc1`, the inhibition is 2.33%.
Take `O=C(N/N=C\c1cccc([N+](=O)[O-])c1)c1ccccc1I`: the inhibition is -11.5%.
For the compound `O=C(c1cc(Cl)ccc1Cl)N1CCN(c2ccc(F)cc2)CC1`, the inhibition was 10.3%.
The same measure for `CCC(C(=O)NC(C)C)n1nc(C)c2sc3ccccc3c2c1=O` (configuration not stated): 4.5%.
In the case of `CN(c1ncnc2c1cnn2-c1ccc(Cl)cc1)C1CCCCC1`, the inhibition was 63.9% (active).
For `C=CCNS(=O)(=O)c1cc(C(=O)Nc2ccccc2C(F)(F)F)ccc1F`, the inhibition is -7.91%.
On to `CCN(CC)S(=O)(=O)c1ccc2nc(NC(=O)CC(C)C)sc2c1`, for which the inhibition was 42.2% (active).
For the compound `O=C(Nc1ccc(Oc2ccccc2)cc1)c1ccc2c(=O)n(CCc3ccccc3)c(=S)[nH]c2c1`, the inhibition is 4.57%.
As for `Cc1cc(N2CCN(c3ccccn3)CC2)nc2c(C)cccc12`, the inhibition was 2.36%.
As for `CCOc1ccc(C2Oc3c(Br)cc(Br)cc3C=C2[N+](=O)[O-])cc1OC` (configuration not stated), the inhibition is 86% (active).
In the case of `CCC(C)c1ccc(OCC(=O)NCc2ccco2)cc1` (configuration not stated), the inhibition is -13.8%.
Regarding `O=C1C(=O)N(Cc2cccnc2)C(c2cccc(Br)c2)/C1=C(/O)c1ccccc1` (configuration not stated), the inhibition was -12.1%.
Under `COc1ccc(C2CC(C(F)(F)F)n3ncc(C(=O)N4CCN(c5cccc(Cl)c5)CC4)c3N2)cc1OC` (configuration not stated) stands -6.74%; under `CC1CCN(C(=O)c2c[nH]c3ccc(S(=O)(=O)N(C)c4ccc(C(C)C)cc4)cc3c2=O)CC1`, -1.81%; under `O=c1c(Cl)c(Cl)cnn1-c1nc2ccccc2[nH]1`, 56.5% (active).
In the case of `COc1cc(CN2CCN(c3ccccc3OC)CC2)cc(OC)c1`, the inhibition was 4.91%.
With `CCN1CCCC1CNC(=O)CSCc1nc(-c2ccccc2F)oc1C` (configuration not stated), the inhibition was -9.37%.
For `Cc1ccc(N=C2NC(=O)C(Cc3ccccc3Cl)S2)cc1` (configuration not stated), the inhibition is 33.1% (active).
Regarding `CC(=O)Nc1ccc(Nc2nc(Nc3ccc(-n4ccnc4)cc3)nc3c2ncn3-c2ccsc2)cc1`, the inhibition is 24.8%.
`COC(=O)NNc1ncnc(N)c1[N+](=O)[O-]`: the inhibition is 2.66%.
Turning to `COc1ccccc1NC(=O)Cn1ccc2ccccc2c1=O`, the inhibition was -0.57%.
Take `Cc1nc2sc(-c3ccccc3)cc2c(=O)o1`: the inhibition was 41% (active).
The same measure for `O=C(NCC1CCCO1)c1ncoc1-c1cccc(Cl)c1` (configuration not stated): -34.8%.
The same measure for `CCOc1ccc(C2N(c3cccc(Cl)c3)C(=O)C3CCCN32)cc1OC` (configuration not stated): 0.7%.
`CC(C)[C@@H](CO)Nc1ccc2ncc(-c3ccc(O)cc3)n2n1`: the inhibition is -7.09%.
The same measure for `c1coc(-c2ccc3cnc(Nc4ccc(-n5cnc(N6CCOCC6)n5)cc4)nc3c2)n1`: -7.9%; for `O=C1CCCN1CCCNc1cc(N2CCN(c3ccccn3)CC2)ncn1`: 6.77%.
With `N#CC1=C(SCC(=O)OCc2ccccc2)NC(=O)CC1c1ccc(F)cc1` (configuration not stated), the inhibition is 6.22%.
Regarding `COc1ccc(CCn2c(SCC(=O)N3CCN(c4ccccc4OC)CC3)nc3ccccc3c2=O)cc1OC`, the inhibition is 36.9% (active).
Take `COc1ccc2c(c1)CC(C(=O)Nc1nc3ccc(-c4cn[nH]c4C)cc3s1)CO2` (configuration not stated): the inhibition was 53.5% (active).
With `COc1ccccc1Nc1nc(-c2ccc(Cl)cc2)cs1`, the inhibition was -12%.
With `COc1ccccc1NS(=O)(=O)c1ccc(Cl)c(C(=O)Nc2ccccc2C)c1`, the inhibition is 0.37%.
Turning to `Cc1csc(NC(=O)c2ccc(I)cc2)n1`, the inhibition was -17.9%.
On to `FC(F)(F)c1cccc(CNc2nc(Nc3ccc(N4CCOCC4)cc3)nc3c2ncn3-c2ccsc2)c1`, for which the inhibition is -6.95%.
Under `COC(=O)COc1ccc(/C=C2/NC(=O)N(c3ccccc3)C2=O)cc1OC` stands 11.3%; under `COCCOC(=O)C1=C(C)NC2=C(C(=O)CC(c3ccccc3)C2)C1c1cc(OC)ccc1OC` (configuration not stated), 8.28%.
As for `CCOC(=O)c1c(NC(=O)CSc2nnc(CNC(=O)c3ccc([N+](=O)[O-])cc3)n2CCc2ccccc2)sc2c1CCCCC2`, the inhibition was -6.86%.
On to `COc1ccccc1N1CCN(C(=O)CSc2nc3ccccc3c(=O)n2Cc2cccs2)CC1`, for which the inhibition is -7.66%.
Take `COc1ccc(NC(=O)CNC(=O)Cn2cnc3sc(C)cc3c2=O)c(OC)c1`: the inhibition was 7.78%.
Turning to `Cc1ccc(Nc2cc(C(=O)O)c3ccccc3n2)cc1`, the inhibition was -9.91%.

(Values after PubChem BioAssay AID1259422 (The Scripps Research Institute Molecular Screening Center, 2018).)
